Source: PubChem BioAssay AID652048 (National Center for Advancing Translational Sciences (NCATS), 2013)
“And” between values parts separate entries of the source, which are not always exact repeats. Identical values can stand only once. About 2,400 (0.59%) of roughly 410,000 compounds were called active. This is one part of a sample in which actives are shown more often than they occur. Rule as the data show it: active = max activation above about 30%; inactive = the rest. Where a SMILES comes first, the peptide text is derived from it. Bridges are numbered along the chain shown (N, C = ends). [ ]: non-standard residue; d: D form. The star is where a group is joined. X1 = CC[C@H](C)CCCCC(=O)*; Dab = NCC[C@H](N)C(=O)O

What follows are molecules tested against D(3) dopamine receptor (Homo sapiens) (UniProt P35462) (assay: qHTS of D3 Dopamine Receptor Agonist: qHTS). Details: D3R DiscoveRx beta-arrestin cells, luminescence, 90 min; stronger effect = higher value.
Chain of D(3) dopamine receptor (Homo sapiens) (P35462 whole entry, looked up): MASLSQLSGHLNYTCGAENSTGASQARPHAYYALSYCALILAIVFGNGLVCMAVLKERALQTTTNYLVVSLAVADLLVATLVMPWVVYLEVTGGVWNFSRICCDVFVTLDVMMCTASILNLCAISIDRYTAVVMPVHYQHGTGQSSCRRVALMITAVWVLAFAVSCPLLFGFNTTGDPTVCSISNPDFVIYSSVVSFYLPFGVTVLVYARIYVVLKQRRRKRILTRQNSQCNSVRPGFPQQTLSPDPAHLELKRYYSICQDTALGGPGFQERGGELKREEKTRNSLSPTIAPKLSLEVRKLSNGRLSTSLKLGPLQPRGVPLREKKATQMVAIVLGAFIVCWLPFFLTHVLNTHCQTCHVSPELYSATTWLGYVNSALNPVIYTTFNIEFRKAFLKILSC
How it was run: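 Agonist mode: compounds and dopamine controls were applied to plated cells for 90 min at 37 degrees C after an overnight attachment at 1500 cells/well. Luminescent read-out followed 30 - 60 minutes at room temperature with DiscoveRx detection reagent.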
Also: 0% is about no effect.

Structure (SMILES)	max activation
CC1(C)[C@@H]2CC[C@@]1(C)[C@H](OC(=O)CSC#N)C2	-0.173% (inactive)
O=C(CSc1nccn1-c1ccc(F)cc1)Nc1cccc2ccccc12	7.68% (inactive)
N#Cc1ccccc1Cn1cnc2nc3c(cc2c1=O)CCCC3	-7.33% (inactive)
COCOc1cc(O)c(C(=O)/C=C/c2ccc(OCOC)c(OCOC)c2)c(OCOC)c1	32% (active)
COc1ccc(OC)c2sc(N3CCN(C(=O)C4COc5ccccc5O4)CC3)nc12 (centres undefined)	-1.78% (inactive)
Cc1cc(/C=C2/SC(=O)N(CC(=O)N3CCCC3)C2=O)ccc1N1CCOCC1	-0.0029% (inactive)
Cc1ccc(C(=O)COC(=O)c2cccc(N3C(=O)c4c(C)nc5ccccc5c4C3=O)c2)cc1C	40.4% (active)
O=C(CN1CCN(c2ccccn2)CC1)NCc1cccs1	-2.33% (inactive)
CCOC(=O)c1[nH]cnc1C(=O)Nc1ccccc1C	4.49% (inactive)
CC(=O)Nc1cccc(NC(=O)CSc2cn(CC(=O)N3CCCC3)c3ccccc23)c1	11.5% (inactive)
CCOC(=O)Cn1c(=O)n(-c2ccccc2OC)c2nc(-c3cccc(F)c3)nc(C(N)=O)c21	4.17% (inactive)
COc1ccc(S(=O)(=O)NCCSc2nnnn2-c2ccccc2)cc1	-5.06% (inactive)
Cc1ccc(C)c(N2C(=O)N(Cc3c(F)cccc3Cl)c3ccccc3S2(=O)=O)c1	64.6% (active)
COC(=O)c1c(NC(=O)C(C)Oc2ccc(Cl)c(C)c2)sc(C)c1C (centres undefined)	-8.23% (inactive)
FCOC(C(F)(F)F)C(F)(F)F	9.08% (inactive)
Cc1ccc(C)c(S(=O)(=O)n2nc(C)c(S(=O)(=O)N3CCC(C)CC3)c2C)c1	3.28% (inactive)
CCOCCc1nn2c(=O)cc(COC(=O)CNC(=O)c3ccc(C(C)(C)C)cc3)nc2s1	6.28% (inactive)
CC[C@H](C)CCCCC(=O)N[C@@H](CCN)C(=O)N[C@H](C(=O)N[C@@H](CCN)C(=O)N[C@H]1CCNC(=O)[C@H]([C@@H](C)O)NC(=O)[C@H](CCN)NC(=O)[C@H](CCN)NC(=O)[C@H](CC(C)C)NC(=O)[C@@H](CC(C)C)NC(=O)[C@H](CCN)NC1=O)[C@@H](C)O (X1-[Dab]T[Dab][Dab][Dab][dL]L[Dab][Dab]T; lactam 4-C)	0.26% (inactive)
COc1ccc(C(=O)COC(=O)c2c(C)noc2C)cc1Cl	-4.54% (inactive)
O=C(CSc1nc(O)c(Cc2ccccc2)c(=O)[nH]1)Nc1nc2c(s1)CCCC2	3.59% (inactive)
CCc1ccccc1NC(=O)CN(C)S(=O)(=O)c1ccc2c(c1)c(=O)n(C)c(=O)n2C	-4.93% (inactive)
O=C(Nc1ncccc1O)c1ccc(S(=O)(=O)N2CCCC2)cc1	1.73% (inactive)

Structure (SMILES)	max activation
O=C(Cn1nnc(-c2ccccc2)n1)NC(=O)NC1CCCC1	4.92% (inactive)
CCOC(=O)c1c(-c2ccc(OC)cc2)oc2ccc(OCc3ccc(C(=O)OC)cc3)cc12	9.24% (inactive)
COC(=O)[C@@H]1CC2=CC(=O)CC[C@]2(C)[C@@]23O[C@@H]2C[C@@]2(C)[C@@H](CC[C@@]24CCC(=O)O4)[C@H]13	3.79% (inactive)
CCOc1ccc(NS(=O)(=O)c2ccc(N)cc2)nn1	-7.97% (inactive)
COc1ccccc1NC(=O)c1oc2ccccc2c1NC(=O)C(C)C	2.74% (inactive)
N#Cc1ccc(-c2ccc(F)cc2)nc1Sc1ccccc1	5.43% (inactive)
Cc1cccc(NC(=O)c2nc[nH]c2C(=O)NCC(=O)OCc2ccccc2)c1	74.4% (active)
CSc1nc(-c2ccco2)nn1C(=O)c1ccccc1Cl	32.7% (active)
O=C(O)CCC(=O)O	17.7% (inactive)
O=C(Nc1cc(Br)ccc1F)c1nc[nH]c1C(=O)NCc1ccccc1	-7.03% (inactive)
CC(=O)O[C@]1(C(C)=O)CC[C@H]2[C@@H]3CCC4=CC(=O)CC[C@]4(C)[C@@]3(F)[C@@H](O)C[C@@]21C	9.73% (inactive)
CN(C)CCc1c[nH]c2ccc(Cn3cncn3)cc12	-8.71% (inactive)
N#CC(C(=O)c1ccc(S(=O)(=O)N2CCCCCC2)cc1)c1nc2ccccc2[nH]1 (centres undefined)	24% (inactive)
Cc1oc2c(F)c(F)c(F)c(F)c2c1S(=O)(=O)Nc1cccc(C(F)(F)F)c1	39.8% (active)
Cc1cccc(CNC(=O)c2cnc3sc(N4CCCCC4)nn3c2=O)c1	6.54% (inactive)
C/C(=N\NC(=O)CNc1cccc2ccccc12)c1ccc(Br)s1	30.4% (active)
COc1cc2c(cc1OC)[C@@H](Cc1cc(OC)c(OC)c(OC)c1)[N+](C)(CCCOC(=O)CC/C=C/CCC(=O)OCCC[N+]1(C)CCc3cc(OC)c(OC)cc3[C@H]1Cc1cc(OC)c(OC)c(OC)c1)CC2 (some centres undefined)	4.34% (inactive) and 3.72% (inactive)
Fc1ccc(-c2nn(-c3ccccc3Cl)c3c2cnc2ccccc23)cc1	0.11% (inactive)
CCCc1ccc(-c2c(C)sc(NC(=O)c3ccnn3C)c2C#N)cc1	57.1% (active)
CC[C@H](C)CCCCC(=O)N[C@@H](CCN)C(=O)N[C@H](C(=O)N[C@@H](CCN)C(=O)N[C@H]1CCNC(=O)[C@@H]([C@H](C)O)NC(=O)[C@H](CCN)NC(=O)[C@H](CCN)NC(=O)[C@H](CC(C)C)NC(=O)[C@@H](CC(C)C)NC(=O)[C@H](CCN)NC1=O)[C@@H](C)O (X1-[Dab]T[Dab][Dab][Dab][dL]L[Dab][Dab][dT]; lactam 4-C)	-1.99% (inactive)
COc1ccc(Cl)cc1NC(=O)Cn1c(=O)c2ccccc2n2nncc12	-7.09% (inactive)
CC(C)=CCc1c(O)c(CC=C(C)C)c2occ(-c3ccc(O)cc3)c(=O)c2c1O	84.1% (active)
